Source: PubChem BioAssay (National Center for Advancing Translational Sciences (NCATS))
FH mod = Identification of activators of human fumarate hydratase by quantitative high-throughput screening; Fumarate hydratase, mitochondrial (Homo sapiens), P07954; FH coupled MDH/diaphorase resazurin fluorescence, 15 min; Potency, µM (doses to about 79.9 µM), without a hit: at the highest dose activity change, negative = inhibition, actives largely listed as inhibitors; 54,000 tested, 0.22% active; AID 1347055, 2019; further: potency means the concentration at half of the fitted maximal effect; on the % scale 0 is the no-effect control and ±100 the full control effect; the screen sought activators but most active calls are inhibition curves; nearly all actives have a fitted effect of over 45% in size
DRV1 agonist = GPR32 (DRV1) agonism, beta-arrestin recruitment; O75388; CHO-K1 GPR32 beta-arrestin PathHunter luminescence, 90 min; zero percent set by DMSO-only wells; activation, % at 76.9 µM; 48,000 tested, 2.5% active;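 active means activation of at least 60% and not above a set upper limit, about 1 call in 100 departs from these limits; inconclusive means activation of 40% to 60%, or above that upper limit; inactive means activation under 40%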; further: 0% is about no effect
Target sequence (O75388 whole entry, looked up): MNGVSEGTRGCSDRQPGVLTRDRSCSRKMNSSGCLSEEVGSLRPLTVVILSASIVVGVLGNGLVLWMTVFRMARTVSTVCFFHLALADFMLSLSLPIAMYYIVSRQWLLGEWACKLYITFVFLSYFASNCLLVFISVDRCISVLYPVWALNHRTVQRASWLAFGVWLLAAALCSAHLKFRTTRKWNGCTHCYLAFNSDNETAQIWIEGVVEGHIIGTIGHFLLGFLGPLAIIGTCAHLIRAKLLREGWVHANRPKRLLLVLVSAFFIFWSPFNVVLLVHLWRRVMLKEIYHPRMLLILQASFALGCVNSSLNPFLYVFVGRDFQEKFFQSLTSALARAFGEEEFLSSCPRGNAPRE
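Step 1: seed CHO-K1 GPR32 beta-arrestin cells, 2,500/well, overnight at 37 °C. Step 2: add compounds, 90 min at 37 °C. Step 3: detection reagent, 1 h ambient, then luminescence.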
SKOV3 invasion = inhibitors of ovarian cancer cell adhesion and invasion in omental model; Potency, µM (highest dose often 45.8 µM), for the others: at the highest dose activity change, negative = inhibition, usual class: inhibitors; SKOV3ip1-GFP adhesion/invasion on 3D omental model, fluorescence; 46,000 tested, 0.1% active;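 further: potency means the concentration at half of the fitted maximal effect; plate controls were DMSO wells for no effect and tomatine positive control wells for full effect; nearly all actives have a fitted effect of over 65% in size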
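Primary human omental fibroblast/mesothelial 3D culture pre-formed 48 h. SKOV3ip1-GFP cells added with compounds (0.36-46 umol/L), incubated 2 h RT/16 h 37 C, fixed; GFP cells quantified at 488/509 nm.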
NTMT1 inh = blocks human N-terminal methyltransferase 1 activity | Q9BV86 | NTMT1 MTase-Glo SAH luminescence, purified enzyme | Potency, µM (top dose mostly 114 µM), for inactives: top-dose activity change, negative = inhibition, usual class: inhibitors | 59,000 tested, 2.5% active;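 further: potency means the concentration at half of the fitted maximal effect; plate controls were DMSO vehicle for no effect and no enzyme for full effect; nearly all actives have a fitted effect of over 65% in size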
Target sequence (Q9BV86 whole entry, looked up): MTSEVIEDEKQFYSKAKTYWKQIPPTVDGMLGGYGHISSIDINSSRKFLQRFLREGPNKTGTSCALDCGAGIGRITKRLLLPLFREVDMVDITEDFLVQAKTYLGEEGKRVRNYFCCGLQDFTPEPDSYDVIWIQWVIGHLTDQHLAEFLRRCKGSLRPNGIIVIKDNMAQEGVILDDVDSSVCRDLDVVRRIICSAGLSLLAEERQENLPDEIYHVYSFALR
Starred values were filed as active, the others as inactive; i = inactive; u = inconclusive; x = no result given; ! = repeats disagree; [ ] = dose if it differs, or a comment. Sampled rows, rich in hits. Any-hit rate of the full collection: about 3.9%. Unless noted, the call rests on the fitted dose curve; in most records, active means well fitted curve in the direction sought with a large enough effect; inconclusive means small, poorly fitted or top-dose-only effect, or another doubt; inactive means no such curve, though single readings can be large; an effect the other way counts as inactive or inconclusive.

SMILES	FH mod	DRV1 agonist	SKOV3 invasion	NTMT1 inh
CCCCC(O)C(=O)Nc1cc(C(F)(F)F)ccc1Cl (configuration not stated)	x	x	x	5%
CCc1oc2ccccc2c1C(=O)c1cc(I)c(O)c(I)c1	u	0	x	20µM*
Cc1ccc2c(CNCCc3ccccc3)c(C(=O)O)n(Cc3ccccc3C)c2c1	-21%	66*	-9%	-4%
O=C(COc1ccc(Cl)cc1)NC1CCC(NC(=O)COc2ccc(Cl)cc2)CC1 (configuration not stated)	0%	x	x	2%[57.5 µM]
Cc1c[nH]c2nc(Nc3ccc(N4CCN(C)CC4)c(F)c3)nc(-c3cccc(CC#N)c3)c12	x	x	x	25µM*
Cc1oc(-c2cccc(Cl)c2)nc1CN1CCC(C(=O)NCCCN2CCN(c3ccccc3F)CC2)CC1	9%	-4	0%	-6%
Oc1cccc(Nc2ncnc3sc4c(c23)CCCC4)c1	7%	66*	4%	9%
O=C(C1CC1)N1CCc2cc(Br)cc(S(=O)(=O)Nc3ccc(C(F)(F)F)cc3)c21	-14%	65*	i	2%
CC(C)OCCCn1c(SCC(=O)Nc2ccc(F)cc2)nc2c(sc3ccccc32)c1=O	1%	-4	17%	0%
CCNc1nc(NCc2ccc(F)cc2)c2cnn(C)c2n1	1%	72*	-2%	-20%
CC1(C)C(=O)N(CCN2CCC(C(=O)c3ccc(F)cc3)CC2)c2ccccc21	0%[53.3 µM]	2	0%	14%[57.5 µM]
COc1ccc(Cn2c(C(=O)O)c(CNCCc3ccco3)c3ccc(C)cc32)cc1	-19%	104*	i	-3%
COc1ccc(NC(=O)Cn2c(=O)oc3ccccc32)cc1	12%	-10	23%	89µM*
COc1cc(OC)c(C(=O)NCc2nc(-c3ccccc3)no2)cc1OC	-23%	71*	i	-4%
Cc1cccc(CNS(=O)(=O)c2ccc(-c3coc(C)n3)cc2)c1	1%	98*	i	-12%
N#Cc1nonc1-c1ccccc1	x	x	x	-14%[57.5 µM]
Cc1cccc(C)c1NC(=O)C1CCN(S(=O)(=O)c2cccc3nsnc23)CC1	1%	-2	i	7%
O=C(C1CC1)N1CCc2cc(Br)cc(S(=O)(=O)Nc3ccc(F)c(F)c3)c21	28µM*	38	34%	17%
CC(C)[C@](O)(c1ccc2cc(OC(F)F)c(OC(F)F)cc2c1)c1cn[nH]n1	-6%	x	x	8%[57.5 µM]
Cc1cccc(NC(=O)Cn2nnc(C(=O)Nc3ccc(F)c(Cl)c3)c2N)c1	2%	-8	2%	-6%
CC1CCN(S(=O)(=O)c2ccc3c(c2)N(CC(=O)N2CCN(c4ccccc4)CC2)C(=O)CO3)CC1	-4%	-5	i	89µM*
O=C(Cc1ccccc1)Nc1sc2c(c1C(=O)Nc1ccccc1Cl)CCCC2	5%	17	-32%	89µM*
Cc1ccnc(NC(=O)C(C)c2cccc(C(=O)c3ccccc3)c2)c1 (configuration not stated)	-4%	x	x	6%[57.5 µM]
CC(=O)c1ccc(N2CCN(C(=O)Nc3ccc(C(C)C)cc3)CC2)cc1	-17%	30	-27%	-2%
COc1ccc(C(=O)O)cc1COc1ccc(NC(C)=O)cc1	x	x	x	5%
SMILES	FH mod	DRV1 agonist	SKOV3 invasion	NTMT1 inh
COc1ccc(C(=O)Nc2ccc(-c3nc4ccccc4[nH]3)cc2)cc1C(F)(F)F	x	x	x	2%
Cc1cc(O)c(C(C)C)cc1Cl	-14%[53.3 µM]	86*	x	18%[57.5 µM]
COC1=C(OC)C(=O)C(CCCCCCCCCCO)=C(C)C1=O	19µM*	46	0%	u
Cc1ccc(Cl)c2sc(N3CCN(C(=O)C4CC4)CC3)nc12	-16%	73*	4%	u
O=C(NC1CCCc2c1cnn2-c1ccc(F)cc1F)c1ccccc1 (configuration not stated)	x	x	x	79µM*!
C=C1C[C@]23C[C@H]1CC[C@H]2[C@]1(C)CC[C@H](O)[C@@](C)(C(=O)O)[C@H]1[C@@H]3C(=O)O	11%[53.3 µM]	x	x	3%[29.8 µM]
CCOc1ccccc1N1CC(c2nc3ccccc3n2CCCOc2ccc(OC)cc2)CC1=O (configuration not stated)	-13%	1	7%	0%
N#Cc1c(-n2ncnc2-c2ccc(F)cc2)sc2c1CCCCC2	-15%	69*	-4%	-14%
CCCCCCCCCCCCCCCCOP(=O)([O-])OCC[N+](C)(C)C	-25%[53.3 µM]	93*	x	40%[57.5 µM]
O=C(c1c2ccccc2cc2ccccc12)N1CCC(N2CCC[C@@H](C(=O)N3CCOCC3)C2)CC1	3%	x	x	2%[57.5 µM]
CCCCn1c(=N)n(CCOc2ccccc2OC)c2ccccc21	-4%	65*	u	-3%
COc1ncc(-c2ccc3nccc(-c4ccnnc4)c3c2)cc1NS(=O)(=O)c1ccc(F)cc1F	u	x	4%	u
COc1ccc(NC(=O)CSc2nc(-c3ccco3)cc(C(F)(F)F)n2)cc1	3%	95*	-3%	14%
CCCCCCCCCCCCCCCCCCOC[C@H](COP(=O)([O-])OCC[N+](C)(C)C)OC	-32%[53.3 µM]	8	x	x
Cc1ccc(NC(=O)C2CCN(S(=O)(=O)c3cccc4nonc34)CC2)cc1C	-1%	101*	i	15%
O=C(CC1Nc2cccc3cccc(c23)NC1=O)Nc1ccc(F)cc1 (configuration not stated)	-23%	64*	-8%	-20%
COc1cc(/C=C2\C(=O)Nc3ccccc32)ccc1O	x	x	x	79µM*
CC(=O)O[C@@H]1C=C2[C@H](CC[C@@]3(C)[C@@]2(O)CC[C@H]2Cc4c([nH]c5ccccc45)[C@@]23C)O[C@@H]1C(C)(C)O	-2%[53.3 µM]	x	x	-9%[29.8 µM]
NC(=O)C1CCN(c2nc(-c3ccc4c(c3)OCO4)cs2)CC1	x	x	x	-3%[57.5 µM]
O=C(O)c1c[nH]c2c(ccc3ccccc32)c1=O	-6%	x	x	u
CCS(=O)(=O)c1oc(-c2ccc(F)cc2)nc1S(=O)(=O)c1ccccc1	-3%	-18	-8%	2%
CCC(C)S(=O)(=O)c1oc(-c2ccc(F)cc2)nc1S(=O)(=O)c1ccc(F)cc1 (configuration not stated)	-4%	13	3.5µM*	15%
CCC(=O)N1CCc2cc(Br)cc(S(=O)(=O)N3CCCC(C(=O)N(C)c4ccc(Br)cc4)C3)c21 (configuration not stated)	-14%	-5	-3%	89µM*
C[C@@H]1O[C@@H](O[C@H]2[C@H](OC(=O)[C@]34CCC(C)(C)C[C@H]3C3=CCC5[C@@]6(C)CC[C@H](O[C@@H]7O[C@H](CO[C@@H]8OC[C@H](O)[C@H](O)[C@H]8O)[C@@H](O)[C@H](O)[C@H]7O)C(C)(C)C6CC[C@@]5(C)[C@]3(C)C[C@H]4O)OC[C@@H](O)[C@@H]2O)[C@H](O)[C@H](O)[C@H]1O[C@@H]1OC[C@H](O)[C@H](O[C@@H]2OC[C@@H](O)[C@H](O)[C@H]2O)[C@H]1O (some centres not stated)	-5%[13.5 µM]	x	x	-15%[6.45 µM]
COc1ccc(NS(=O)(=O)c2ccc3[nH]c4c(c3c2)CCCCCC4)cc1	u	74*	-8%	u
CC(C)OCCCn1c(SCC(N)=O)nc2c(sc3ccccc32)c1=O	-6%	115*	-27%	-2%
